# Source: PubChem BioAssay (EPA / NIEHS)
# Values joined by “and” are separate entries in the source; they are usually repeats but may differ in a detail not shown here. Equal values may be shown once. The source holds several records for some structures; these can differ, active in one and inactive in another. Active and inactive are the calls of the source. The calls were made as follows: active = hit-call score of the fitted dose curve at least 0.9, where 1 is the maximum; inactive = score below 0.9.
# How the values were obtained:
# Details in all cases: mRNA level, 48 h; actives raise or lower the signal
# [1] = read-out: Cytochrome P450 7A1 (Homo sapiens) (UniProt P22680); test: LTEA_HepaRG_CYP7A1: Life Technologies and Expression Analysis (LTEA) Assay for Cytochrome P450 7A1 (CYP7A1) using HepaRG (AID 2283496)
# Procedure, shortened: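 Gene expression endpoint in human HepaRG liver cells treated for 48 h with test chemicals (up to 100 uM, 0.5% DMSO). Values come from bidirectional concentration-response fitting versus DMSO.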
# [2] = read-out: Glutathione S-Transferase (GSTA2), GSTA2 (gene 2939); test: LTEA_HepaRG_GSTA2: Life Technologies and Expression Analysis (LTEA) Assay for Glutathione S-Transferase (GSTA2) using HepaRG (AID 2283497)
# Procedure, shortened: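 Human HepaRG cells, plated 48 h, then exposed in serum-free induction medium for 48 h to eight half-log concentrations up to 100 uM in 0.5% DMSO, duplicate. GSTA2 mRNA by qRT-PCR, normalized to ACTB/GAPDH/POLR2A; bidirectional fit versus DMSO.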
# [3] = read-out: Glutamate-cysteine ligase catalytic (GCLC), GCLC (gene 2729); test: LTEA_HepaRG_GCLC: Life Technologies and Expression Analysis (LTEA) Assay for Glutamate-cysteine ligase catalytic (GCLC) using HepaRG (AID 2283498)
# Procedure, shortened: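 Differentiated human HepaRG cells, plated 48 h then switched to serum-free induction medium, were exposed in duplicate for 48 h to 8 half-log concentrations topping at 100 uM in 0.5% DMSO. GCLC mRNA was quantified by qRT-PCR against ACTB, GAPDH and POLR2A.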
# [4] = read-out: growth arrest and DNA damage 45 (GADD45G), GADD45G (gene 10912); test: LTEA_HepaRG_GADD45G: Life Technologies and Expression Analysis (LTEA) Assay for growth arrest and DNA damage 45 (GADD45G) using HepaRG (AID 2283499)
# Procedure, shortened: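 Differentiated human HepaRG cells in serum-free induction medium were exposed for 48 h to 8 half-log concentrations up to 100 uM in 0.5% DMSO, in duplicate. GADD45G mRNA was measured by TaqMan qRT-PCR, normalised to ACTB, GAPDH and POLR2A, and fitted bidirectionally against DMSO.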
# [5] = read-out: Glutamate-cysteine ligase regulatory (GCLM), GCLM (gene 2730); test: LTEA_HepaRG_GCLM: Life Technologies and Expression Analysis (LTEA) Assay for Glutamate-cysteine ligase regulatory (GCLM) using HepaRG (AID 2283500)
# Procedure, shortened: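 Differentiated human HepaRG cells exposed 48 h in serum-free induction medium to 8-point half-log concentrations (top 100 uM, 0.5% DMSO), in duplicate. GCLM mRNA quantified by qRT-PCR, normalized to ACTB, GAPDH, POLR2A; bidirectional fitting versus DMSO.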
# [6] = read-out: Glutathione S-transferase M3 (GSTM3), GSTM3 (gene 2947); test: LTEA_HepaRG_GSTM3: Life Technologies and Expression Analysis (LTEA) Assay for Glutathione S-transferase M3 (GSTM3) using HepaRG (AID 2283501)
# Procedure, shortened: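 Differentiated HepaRG cells in serum-free induction medium were exposed in duplicate for 48 h to 8 half-log concentrations up to 100 uM in 0.5% DMSO. GSTM3 mRNA was measured by TaqMan qRT-PCR, normalized to ACTB/GAPDH/POLR2A, and fitted bidirectionally versus DMSO.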
# [7] = read-out: Heat shock 70 kDa protein 1 (HSPA1A), gene 3303; test: LTEA_HepaRG_HSPA1A: Life Technologies and Expression Analysis (LTEA) Assay for Heat shock 70 kDa protein 1 (HSPA1A) using HepaRG (AID 2283502)
# Procedure, shortened: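 Differentiated human HepaRG cells in serum-free induction medium were exposed in duplicate for 48 h to eight concentrations (top 100 uM, half-log steps, 0.5% DMSO). HSPA1A mRNA was quantified by qRT-PCR, normalized to ACTB, GAPDH and POLR2A, and fitted bidirectionally against DMSO.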
# [8] = read-out: Hypoxia-inducible factor 1-alpha (Homo sapiens) (UniProt Q16665); test: LTEA_HepaRG_HIF1A: Life Technologies and Expression Analysis (LTEA) Assay for Hypoxia-inducible factor 1 (HIF1A) Trancription factor using HepaRG (AID 2283503)
# Procedure, shortened: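 HepaRG, 48 h exposure, 8-pt half-log series from 100 uM, 0.5% DMSO vehicle, duplicates. Readout: HIF1A transcript by qRT-PCR (Fluidigm array), housekeeping-normalised. Bidirectional curve fit vs DMSO baseline.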
# [9] = read-out: 3-Hydroxy-3-Methylglutaryl-CoA Synthase 2 (HMGCS2), HMGCS2 (gene 3158); test: LTEA_HepaRG_HMGCS2: Life Technologies and Expression Analysis (LTEA) Assay for 3-Hydroxy-3-Methylglutaryl-CoA Synthase 2 (HMGCS2) using HepaRG (AID 2283504)
# Procedure, shortened: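 Differentiated human HepaRG cells were exposed in duplicate for 48 h in serum-free induction medium to eight concentrations (top 100 uM, half-log steps, 0.5% DMSO). HMGCS2 mRNA was quantified by TaqMan qRT-PCR, normalised to ACTB, GAPDH and POLR2A, then fitted bidirectionally against DMSO.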
# [10] = read-out: HGF (gene 3082); test: LTEA_HepaRG_HGF: Life Technologies and Expression Analysis (LTEA) Assay for Hepatocyte Growth Facto (HGF) using HepaRG (AID 2283505)
# Procedure, shortened: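 Differentiated human HepaRG cells in serum-free induction medium were exposed in duplicate for 48 h to eight concentrations (top 100 uM, half-log steps, 0.5% DMSO). HGF mRNA was quantified by qRT-PCR, normalized to ACTB, GAPDH and POLR2A.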
# [11] = read-out: Insulin Like Growth Factor 1 (IGF1), IGF1 (gene 3479); test: LTEA_HepaRG_IGF1: Life Technologies and Expression Analysis (LTEA) Assay for Insulin Like Growth Factor 1 (IGF1) using HepaRG (AID 2283506)
# Procedure, shortened: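 Differentiated human HepaRG cells were dosed for 48 h in serum-free induction medium with 0.5% DMSO, eight half-log concentrations up to 100 uM, in duplicate. IGF1 mRNA was quantified by qRT-PCR normalized to ACTB, GAPDH, POLR2A; bidirectional fitting versus DMSO.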
# [12] = read-out: Intercellular Adhesion Molecule 1 (ICAM1), ICAM1 (gene 3383); test: LTEA_HepaRG_ICAM1: Life Technologies and Expression Analysis (LTEA) Assay for Intercellular Adhesion Molecule 1 (ICAM1) using HepaRG (AID 2283507)
# Procedure, shortened: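 Differentiated HepaRG cells in serum-free induction medium were exposed in duplicate for 48 h to eight half-log concentrations up to 100 uM in 0.5% DMSO. Transcript levels were measured by qRT-PCR normalized to ACTB, GAPDH and POLR2A; bidirectional fits relative to DMSO.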
# [13] = read-out: Insulin-like growth factor-binding protein 1 (IGFBP1), IGFBP1 (gene 3484); test: LTEA_HepaRG_IGFBP1: Life Technologies and Expression Analysis (LTEA) Assay for Insulin-like growth factor-binding protein 1 (IGFBP1) using HepaRG (AID 2283508)
# Procedure, shortened: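 Differentiated human HepaRG cells in serum-free induction medium were exposed in duplicate for 48 h to eight concentrations, top 100 uM with half-log dilutions, in 0.5% DMSO. Transcript levels came from qRT-PCR normalised to ACTB, GAPDH and POLR2A, fitted bidirectionally against DMSO.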
# [14] = read-out: Interleukin 6 (IL6), IL6 (gene 3569); test: LTEA_HepaRG_IL6: Life Technologies and Expression Analysis (LTEA) Assay for Interleukin 6 (IL6) using HepaRG (AID 2283509)
# Procedure, shortened: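 Differentiated human HepaRG cells, plated 48 h then switched to serum-free induction medium, were exposed in duplicate for 48 h to eight half-log concentrations up to 100 uM in 0.5% DMSO. IL6 mRNA measured by qRT-PCR, normalized to ACTB/GAPDH/POLR2A.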
# [15] = read-out: Interleukin 6 Receptor (IL6R), IL6R (gene 3570); test: LTEA_HepaRG_IL6R: Life Technologies and Expression Analysis (LTEA) Assay for Interleukin 6 Receptor (IL6R) using HepaRG (AID 2283510)
# Procedure, shortened: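 Differentiated human HepaRG cells, plated 48 h then switched to serum-free induction medium, were dosed in duplicate for 48 h at eight half-log concentrations up to 100 uM in 0.5% DMSO. IL6R mRNA quantified by qRT-PCR, normalized to ACTB/GAPDH/POLR2A; bidirectional fit versus DMSO.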
# [16] = read-out: Potassium channel subfamily K member 1 (KCNK1), KCNK1 (gene 3775); test: LTEA_HepaRG_KCNK1: Life Technologies and Expression Analysis (LTEA) Assay for Potassium channel subfamily K member 1 (KCNK1) using HepaRG (AID 2283511)
# Procedure, shortened: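 Differentiated human HepaRG cells in serum-free induction medium were exposed in duplicate for 48 h to 8 half-log concentrations up to 100 uM in 0.5% DMSO. KCNK1 mRNA was measured by TaqMan qRT-PCR, normalized to ACTB, GAPDH and POLR2A, and fitted bidirectionally versus DMSO.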
# [17] = read-out: Keratin 19 (KRT19), KRT19 (gene 3880); test: LTEA_HepaRG_KRT19: Life Technologies and Expression Analysis (LTEA) Assay for Keratin 19 (KRT19) using HepaRG (AID 2283512)
# Procedure, shortened: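 Differentiated human HepaRG cells, plated 48 h, were exposed in duplicate for 48 h in serum-free induction medium to eight half-log concentrations up to 100 uM in 0.5% DMSO. KRT19 mRNA was quantified by qRT-PCR, normalized to ACTB, GAPDH and POLR2A, and fitted bidirectionally versus DMSO.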
# [18] = read-out: JUN Transcription Factor, JUN (gene 3725); test: LTEA_HepaRG_JUN: Life Technologies and Expression Analysis (LTEA) Assay for JUN Transcription Factor using HepaRG (AID 2283513)
# Procedure, shortened: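 Differentiated HepaRG cells were exposed to chemicals for 48 h in serum-free induction medium, 8 concentrations from 100 uM in half-log steps, 0.5% DMSO vehicle, in duplicate. JUN mRNA was quantified by TaqMan qRT-PCR, normalized to ACTB, GAPDH, POLR2A.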
# [19] = read-out: Lipase C (LIPC), LIPC (gene 3990); test: LTEA_HepaRG_LIPC: Life Technologies and Expression Analysis (LTEA) Assay for Lipase C (LIPC) using HepaRG (AID 2283514)
# Procedure, shortened: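 Differentiated human HepaRG cells in serum-free induction medium were exposed in duplicate for 48 h to eight concentrations (top 100 uM, half-log steps, 0.5% DMSO). LIPC mRNA was quantified by TaqMan qRT-PCR, normalized to ACTB, GAPDH and POLR2A, with bidirectional fitting versus DMSO.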
# [20] = read-out: Lipoprotein lipase (LPL), LPL (gene 4023); test: LTEA_HepaRG_LPL: Life Technologies and Expression Analysis (LTEA) Assay for Lipoprotein lipase (LPL) using HepaRG (AID 2283515)
# Procedure, shortened: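 Differentiated human HepaRG cells in serum-free induction medium were exposed in duplicate for 48 h to eight half-log concentrations (top 100 uM) in 0.5% DMSO. LPL mRNA was quantified by TaqMan qRT-PCR, normalized to ACTB, GAPDH and POLR2A.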
# Hypoxia-inducible factor 1-alpha (Homo sapiens), sequence (Q16665 whole entry, looked up): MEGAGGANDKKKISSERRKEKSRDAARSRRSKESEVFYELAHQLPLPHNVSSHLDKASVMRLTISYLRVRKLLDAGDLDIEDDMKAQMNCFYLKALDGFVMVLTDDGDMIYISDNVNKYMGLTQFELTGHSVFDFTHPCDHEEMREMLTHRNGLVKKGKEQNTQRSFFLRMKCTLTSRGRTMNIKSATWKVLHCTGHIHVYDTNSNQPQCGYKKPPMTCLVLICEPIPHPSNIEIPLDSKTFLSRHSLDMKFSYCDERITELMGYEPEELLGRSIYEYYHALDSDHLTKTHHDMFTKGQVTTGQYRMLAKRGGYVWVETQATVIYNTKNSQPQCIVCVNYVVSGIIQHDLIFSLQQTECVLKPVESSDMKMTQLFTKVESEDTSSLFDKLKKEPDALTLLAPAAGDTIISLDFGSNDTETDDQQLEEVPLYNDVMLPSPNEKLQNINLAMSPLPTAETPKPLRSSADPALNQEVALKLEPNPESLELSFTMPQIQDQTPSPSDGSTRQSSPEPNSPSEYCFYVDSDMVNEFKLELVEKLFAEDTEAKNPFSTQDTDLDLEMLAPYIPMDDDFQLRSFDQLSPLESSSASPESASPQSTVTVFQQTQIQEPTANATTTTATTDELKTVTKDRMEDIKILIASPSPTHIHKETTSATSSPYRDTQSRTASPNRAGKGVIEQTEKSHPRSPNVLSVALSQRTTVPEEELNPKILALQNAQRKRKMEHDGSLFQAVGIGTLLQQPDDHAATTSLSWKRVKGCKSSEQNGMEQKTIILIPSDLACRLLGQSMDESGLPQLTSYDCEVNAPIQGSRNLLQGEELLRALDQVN
smiles,measurement,setting,value
CCCCNC(=O)n1c(NC(=O)OC)nc2ccccc21,outcome,[1],inactive
same,outcome,[2],inactive
same,outcome,[3],inactive
same,outcome,[4],inactive
same,outcome,[5],inactive
same,outcome,[6],inactive
same,outcome,[7],inactive
same,outcome,[8],inactive
same,outcome,[9],inactive
same,outcome,[10],inactive
same,outcome,[11],inactive
same,outcome,[12],inactive
same,outcome,[13],inactive
same,outcome,[14],inactive
same,outcome,[15],inactive
same,outcome,[16],inactive
same,outcome,[17],inactive
same,outcome,[18],inactive
same,outcome,[19],inactive
same,outcome,[20],inactive
CO/C=C(/C(=O)OC)c1ccccc1Oc1cc(Oc2ccccc2C#N)ncn1,AC50,[1],93.4 µM (active) and 94.1 µM (active) and 87.4 µM (active)
same,AC50,[2],81.5 µM (active) and 81 µM (active) and 78.7 µM (active)
same,outcome,[3],inactive
same,AC50,[5],75.6 µM (active) and 63.3 µM (active) and 71.8 µM (active)
same,AC50,[6],83.1 µM (active)
same,outcome,[6],inactive
same,AC50,[7],83.4 µM (active)
same,outcome,[7],inactive
same,AC50,[8],86.1 µM (active)
same,outcome,[8],inactive
same,AC50,[9],77.1 µM (active) and 76.2 µM (active) and 72.6 µM (active)
same,outcome,[10],inactive
same,AC50,[11],79.8 µM (active) and 62.8 µM (active) and 74 µM (active)
same,AC50,[12],83.5 µM (active) and 87.8 µM (active) and 88.9 µM (active)
same,AC50,[13],63.6 µM (active) and 72.5 µM (active) and 76.7 µM (active)
same,AC50,[14],81.4 µM (active) and 80.9 µM (active) and 82.8 µM (active)
same,outcome,[15],inactive
same,outcome,[16],inactive
same,AC50,[17],61.1 µM (active) and 37.1 µM (active) and 50 µM (active)
same,outcome,[18],inactive
same,AC50,[19],80.8 µM (active) and 75.3 µM (active) and 71.2 µM (active)
same,AC50,[20],82.4 µM (active) and 82.1 µM (active) and 85.2 µM (active)
